# Results as given in PubChem BioAssay AID1159580 (chemical genetic matrix, 2015).
# The whole screen tested about 5,500 compounds, of which about 2,000 (36%) were called active. Not shown: some 18% with an inconclusive outcome. Some of the results follow. Values without a mark were called inactive. Cut-off read from the data, not from the text of the source: active = normalized growth mostly below about 0.91 (no sharp cut-off); inconclusive = no clear call, values can overlap the other calls; inactive = mostly above about 0.92.
# Assay: chemical genetic growth profiling, strain panel (AID 1159580);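 note: tested at 20 µM; growth read once vehicle control cultures reached saturation at 30 °C; 1 = growth at the plate median or of vehicle wells; lower values mean less growth of the strain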
# Settings: S. cerevisiae deletion strains, growth OD
# [1] = locus YAL040C, strain CLN3, hits give low values
# [2] = locus YCL061C, strain MRC1 (second series), hits give low values
# [3] = locus YDR363W, strain ESC2, hits give low values
# [4] = locus YER002W, strain NOP16, hits give low values
# [5] = locus YMR307W, strain GAS1, hits give low values
# [6] = locus YNL153C, strain GIM3, hits give low values
# [7] = locus YNL175C, strain NOP13, hits give low values
# [8] = locus YNL197C, strain WHI3, hits give low values
# [9] = locus YNL224C, strain SQS1, hits give low values
# [10] = locus YOR083W, strain WHI5 (second series), hits give low values
# [11] = locus YPL055C, strain LGE1, hits give low values
# [12] = locus YPL241C, strain CIN2, hits give low values
# [13] = locus YAR019C, strain CDC15, hits give low values
# [14] = locus YBL105C, strain PKC1, hits give low values
# [15] = locus YBR135W, strain CKS1, hits give low values
# [16] = locus YBR136W, strain MEC1, hits give low values
# [17] = locus YBR160W, strain CDC28, hits give low values
# [18] = locus YDL017W, strain CDC7, hits give low values
# [19] = locus YDL028C, strain MPS1, hits give low values
# [20] = locus YDL101C, strain DUN1, hits give low values
# [21] = locus YDL108W, strain KIN28, hits give low values
# [22] = locus YDL132W, strain cdc53, hits give low values
# [23] = locus YDL214C, strain PRR2, hits give low values
# [24] = locus YDR052C, strain DBF4, hits give low values
# [25] = locus YDR054C, strain cdc34, hits give low values
# [26] = locus YDR226W, strain ADK1, hits give low values
# [27] = locus YDR477W, strain SNF1, hits give low values
# [28] = locus YER123W, strain YCK3, hits give low values
# [29] = locus YER133W, strain GLC7, hits give low values
# [30] = locus YFL009W, strain cdc4, hits give low values
# [31] = locus YFL029C, strain CAK1, hits give low values
# [32] = locus YFR003C, strain YPI1, hits give low values
# [33] = locus YFR019W, strain FAB1, hits give low values
# [34] = locus YFR028C, strain CDC14, hits give low values
# [35] = locus YGR040W, strain KSS1, hits give low values
# [36] = locus YGR052W, strain FMP48, hits give low values
# [37] = locus YGR092W, strain DBF2, hits give low values
# [38] = locus YHR030C, strain SLT2, hits give low values
# [39] = locus YHR079C, strain IRE1, hits give low values
# [40] = locus YHR082C, strain KSP1, hits give low values
# [41] = locus YHR205W, strain SCH9, hits give low values
# [42] = locus YIL147C, strain SLN1, hits give low values
# [43] = locus YJL095W, strain BCK1, hits give low values
# [44] = locus YJL128C, strain PBS2, hits give low values
# [45] = locus YJL157C, strain FAR1, hits give low values
# [46] = locus YJR016C, strain ILV3, hits give low values
# [47] = locus YJR066W, strain TOR1 (second series), hits give low values
# [48] = locus YJR066W, strain TOR1, hits give low values
# [49] = locus YKL048C, strain ELM1, hits give low values
# [50] = locus YKL067W, strain YNK1, hits give low values
# [51] = locus YKL101W, strain HSL1, hits give low values
# [52] = locus YKL193C, strain SDS22, hits give low values
# [53] = locus YKL203C, strain TOR2, hits give low values
# [54] = locus YLR113W, strain HOG1, hits give low values
# [55] = locus YLR133W, strain CKI1, hits give low values
# [56] = locus YLR403W, strain SFP1, hits give low values
# [57] = locus YML070W, strain DAK1, hits give low values
# [58] = locus YMR001C, strain CDC5, hits give low values
# [59] = locus YMR205C, strain PFK2 (second series), hits give low values
# [60] = locus YMR277W, strain FCP1, hits give low values
# [61] = locus YNL006W, strain LST8, hits give low values
# [62] = locus YNL020C, strain ARK1, hits give low values
# [63] = locus YNL161W, strain CBK1, hits give low values
# [64] = locus YNL183C, strain NPR1, hits give low values
# [65] = locus YNL207W, strain RIO2, hits give low values
# [66] = locus YNL222W, strain SSU72, hits give low values
# [67] = locus YNL307C, strain MCK1 (second series), hits give low values
# [68] = locus YOL078W, strain AVO1, hits give low values
# [69] = locus YOL136C, strain PFK27, hits give low values
# [70] = locus YOR061W, strain CKA2, hits give low values
# [71] = locus YOR119C, strain RIO1, hits give low values
# [72] = locus YOR231W, strain MKK1, hits give low values
# [73] = locus YOR329C, strain SCD5, hits give low values
# [74] = locus YPL031C, strain PHO85, hits give low values
# [75] = locus YPL153C, strain RAD53, hits give low values
# [76] = locus YPL204W, strain HRR25, hits give low values
# [77] = locus YPL209C, strain IPL1, hits give low values
# [78] = locus YPL256C, strain CLN2, hits give low values
# [79] = locus YPR025C, strain CCL1, hits give low values
# [80] = locus YPR106W, strain ISR1, hits give low values
# [81] = locus YPR111W, strain DBF20, hits give low values
# [82] = strain NNK1, hits give low values
# [83] = strain TSCII, hits give low values
structure (smiles),measurement,setting,value
NC(=O)c1ncn(C2OC(CO)C(O)C2O)n1 (stereo unspecified),normalized growth,[1],1.01
same,normalized growth,[2],1
same,normalized growth,[3],1
same,normalized growth,[4],0.996
same,normalized growth,[5],1.01
same,normalized growth,[6],1.03
same,normalized growth,[7],1.01
same,normalized growth,[8],1.01
same,normalized growth,[9],1.02
same,normalized growth,[10],1.02
same,normalized growth,[11],1
COc1cc2c(CCNC(C)=O)c[nH]c2cc1Cl,normalized growth,[1],0.983
same,normalized growth,[3],1.03
same,normalized growth,[4],0.956
same,normalized growth,"locus YGR078C, strain PAC10, hits give low values",1.01
same,normalized growth,[5],1.01
same,normalized growth,[6],0.926
same,normalized growth,[7],0.989
same,normalized growth,[8],0.989
same,normalized growth,[9],1
same,normalized growth,"locus YNL322C, strain KRE1, hits give low values",0.998
same,normalized growth,[10],1.03
same,normalized growth,[12],0.996
O=S1(=O)N(CCN2CC=C(c3c[nH]c4cc(F)ccc34)CC2)c2cccc3c2N1CCC3,normalized growth,[1],0.981
same,normalized growth,[2],0.987
same,normalized growth,[3],0.997
same,normalized growth,"locus YJR075W, strain HOC1, hits give low values",1
same,normalized growth,[6],0.851
same,normalized growth,[7],0.987
same,normalized growth,[8],0.994
same,normalized growth,[9],1.02
same,normalized growth,[10],0.958
same,normalized growth,[11],0.951
same,normalized growth,[12],0.977
N#CC(C#N)=Cc1c(-c2ccccc2Cl)[nH]c2ccccc12,normalized growth,[13],0.968
same,normalized growth,[14],0.962
same,normalized growth,[15],0.965
same,normalized growth,[16],0.97
same,normalized growth,[17],0.969
same,normalized growth,[18],0.976
same,normalized growth,[19],0.972
same,normalized growth,[20],0.973
same,normalized growth,[21],0.975
same,normalized growth,[22],0.969
same,normalized growth,[23],0.919
same,normalized growth,[24],0.98
same,normalized growth,[25],0.931
same,normalized growth,[26],0.956
same,normalized growth,[27],0.901
same,normalized growth,[28],0.889
same,normalized growth,[29],0.93
same,normalized growth,[30],0.955
same,normalized growth,[31],0.96
same,normalized growth,[32],0.976
same,normalized growth,[33],0.924
same,normalized growth,[34],0.965
same,normalized growth,[35],0.907
same,normalized growth,[36],0.942
same,normalized growth,[37],0.938
same,normalized growth,[38],0.654 (active)
same,normalized growth,[39],0.812
same,normalized growth,[40],0.932
same,normalized growth,[41],0.836
same,normalized growth,[42],0.971
same,normalized growth,[43],0.822
same,normalized growth,[44],0.958
same,normalized growth,[45],0.923
same,normalized growth,[46],0.956
same,normalized growth,[47],0.897
same,normalized growth,[48],0.902
same,normalized growth,[49],0.926
same,normalized growth,[50],0.918
same,normalized growth,[51],0.899
same,normalized growth,[52],0.967
same,normalized growth,[53],0.961
same,normalized growth,[54],0.821 (active)
same,normalized growth,[55],0.905
same,normalized growth,[56],0.904
same,normalized growth,[57],0.886
same,normalized growth,[58],0.969
same,normalized growth,[59],0.919
same,normalized growth,[60],0.967
same,normalized growth,[61],0.96
same,normalized growth,[62],0.882
same,normalized growth,[63],0.966
same,normalized growth,[64],0.853
same,normalized growth,[65],0.974
same,normalized growth,[66],0.967
same,normalized growth,[67],0.84
same,normalized growth,[68],0.962
same,normalized growth,[69],0.87
same,normalized growth,[70],0.897
same,normalized growth,[71],1
same,normalized growth,[72],0.867
same,normalized growth,[73],0.968
same,normalized growth,[74],0.907
same,normalized growth,[75],0.905
same,normalized growth,[76],0.884
same,normalized growth,[77],0.973
same,normalized growth,[78],0.779 (active)
same,normalized growth,[79],0.961
same,normalized growth,[80],0.954
same,normalized growth,[81],0.927
same,normalized growth,[82],0.959
same,normalized growth,[83],0.964
O=C(Nc1cc(Cl)ccc1O)c1ccccc1CSc1ccc(Cl)cc1,normalized growth,[13],0.977
same,normalized growth,[14],0.984
same,normalized growth,[15],0.985
same,normalized growth,[16],0.98
same,normalized growth,[17],0.979
same,normalized growth,[18],0.986
same,normalized growth,[19],0.985
same,normalized growth,[20],0.989
same,normalized growth,[21],0.981
same,normalized growth,[22],0.988
same,normalized growth,[23],0.823
same,normalized growth,[24],0.983
same,normalized growth,[25],0.979
same,normalized growth,[26],0.976
same,normalized growth,[27],0.8
same,normalized growth,[28],0.749
same,normalized growth,[29],0.839
same,normalized growth,[30],0.981
same,normalized growth,[31],0.977
same,normalized growth,[32],0.979
same,normalized growth,[33],0.753 (active)
same,normalized growth,[34],0.986
same,normalized growth,[35],0.794
same,normalized growth,[36],0.685
same,normalized growth,[37],0.571
same,normalized growth,[38],0.29 (active)
same,normalized growth,[39],0.683
same,normalized growth,[40],0.652
same,normalized growth,[41],0.785
same,normalized growth,[42],0.981
same,normalized growth,[43],0.502
same,normalized growth,[44],0.922
same,normalized growth,[45],0.783
same,normalized growth,[46],0.987
same,normalized growth,[47],0.765
same,normalized growth,[48],0.647
same,normalized growth,[49],0.888
same,normalized growth,[50],0.835
same,normalized growth,[51],0.633 (active)
same,normalized growth,[52],0.988
same,normalized growth,[53],0.784
same,normalized growth,[54],0.52 (active)
same,normalized growth,[55],0.776
same,normalized growth,[56],0.763
same,normalized growth,[57],0.714
same,normalized growth,[58],0.981
same,normalized growth,[59],0.851
same,normalized growth,[60],0.983
same,normalized growth,[61],0.98
same,normalized growth,[62],0.689 (active)
same,normalized growth,[63],0.97
same,normalized growth,[64],0.689
same,normalized growth,[65],0.97
same,normalized growth,[66],0.983
same,normalized growth,[67],0.565 (active)
same,normalized growth,[68],0.986
same,normalized growth,[69],0.753
same,normalized growth,[70],0.603 (active)
same,normalized growth,[71],0.861
same,normalized growth,[72],0.699
same,normalized growth,[73],0.975
same,normalized growth,[74],0.738
same,normalized growth,[75],0.747
same,normalized growth,[76],0.731
same,normalized growth,[77],0.981
same,normalized growth,[78],0.551 (active)
same,normalized growth,[79],0.979
same,normalized growth,[80],0.979
same,normalized growth,[81],0.954
same,normalized growth,[82],0.961
same,normalized growth,[83],0.981
